Source: PubChem BioAssay AID1159580 (chemical genetic matrix, 2015)
In all, about 5,500 compounds went through this assay and about 2,000 (36%) were called active. About 18% were inconclusive and are not listed. Cut-off read from the data, not from the text of the source: active = normalized growth mostly below about 0.91 (no sharp cut-off); inconclusive = no clear call, values can overlap the other calls; inactive = mostly above about 0.92. This is one part of the list.

Experiment: chemical genetic growth profiling, strain panel (AID 1159580);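 note: tested at 20 µM; growth read once vehicle control cultures reached saturation at 30 °C; 1 = growth at the plate median or of vehicle wells; lower values mean less growth of the strain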
Details: S. cerevisiae deletion strains, growth OD

Measured: normalized growth

O=C1C(NCc2ccccc2)=C(NCc2ccccc2)C(=O)c2ccccc21
active: locus YDR226W, strain ADK1, stronger effect = lower value 0.893 | locus YFR028C, strain CDC14, stronger effect = lower value 0.881 | locus YJR016C, strain ILV3, stronger effect = lower value 0.898 | locus YNL207W, strain RIO2, stronger effect = lower value 0.874
inactive: locus YAR019C, strain CDC15, stronger effect = lower value 0.929 | locus YBL105C, strain PKC1, stronger effect = lower value 0.915 | locus YBR135W, strain CKS1, stronger effect = lower value 0.918 | locus YBR136W, strain MEC1, stronger effect = lower value 0.913 | locus YBR160W, strain CDC28, stronger effect = lower value 0.92 | locus YDL017W, strain CDC7, stronger effect = lower value 0.922 | locus YDL028C, strain MPS1, stronger effect = lower value 0.904 | locus YDL101C, strain DUN1, stronger effect = lower value 0.916 | locus YDL108W, strain KIN28, stronger effect = lower value 0.897 | locus YDL132W, strain cdc53, stronger effect = lower value 0.907 | locus YDL214C, strain PRR2, stronger effect = lower value 0.869 | locus YDR052C, strain DBF4, stronger effect = lower value 0.931 | locus YDR054C, strain cdc34, stronger effect = lower value 0.921 | locus YDR477W, strain SNF1, stronger effect = lower value 0.839 | locus YER123W, strain YCK3, stronger effect = lower value 0.845 | locus YER133W, strain GLC7, stronger effect = lower value 0.839 | locus YFL009W, strain cdc4, stronger effect = lower value 0.902 | locus YFL029C, strain CAK1, stronger effect = lower value 0.913 | locus YFR003C, strain YPI1, stronger effect = lower value 0.912 | locus YFR019W, strain FAB1, stronger effect = lower value 0.942 | locus YGR040W, strain KSS1, stronger effect = lower value 0.825 | locus YGR052W, strain FMP48, stronger effect = lower value 0.893 | locus YGR092W, strain DBF2, stronger effect = lower value 0.744 | locus YHR030C, strain SLT2, stronger effect = lower value 0.885 | locus YHR079C, strain IRE1, stronger effect = lower value 0.979 | locus YHR082C, strain KSP1, stronger effect = lower value 0.883 | locus YHR205W, strain SCH9, stronger effect = lower value 0.931 | locus YIL147C, strain SLN1, stronger effect = lower value 0.895 | locus YJL095W, strain BCK1, stronger effect = lower value 0.886 | locus YJL128C, strain PBS2, stronger effect = lower value 0.885 | locus YJL157C, strain FAR1, stronger effect = lower value 0.833 | locus YJR066W, strain TOR1 (second series), stronger effect = lower value 0.775 | locus YJR066W, strain TOR1, stronger effect = lower value 0.879 | locus YKL048C, strain ELM1, stronger effect = lower value 0.829 | locus YKL067W, strain YNK1, stronger effect = lower value 0.862 | locus YKL101W, strain HSL1, stronger effect = lower value 0.875 | locus YKL193C, strain SDS22, stronger effect = lower value 0.906 | locus YKL203C, strain TOR2, stronger effect = lower value 0.84 | locus YLR113W, strain HOG1, stronger effect = lower value 0.895 | locus YLR133W, strain CKI1, stronger effect = lower value 0.856 | locus YLR403W, strain SFP1, stronger effect = lower value 0.802 | locus YML070W, strain DAK1, stronger effect = lower value 0.871 | locus YMR001C, strain CDC5, stronger effect = lower value 0.896 | locus YMR205C, strain PFK2 (second series), stronger effect = lower value 0.878 | locus YMR277W, strain FCP1, stronger effect = lower value 0.903 | locus YNL006W, strain LST8, stronger effect = lower value 0.923 | locus YNL020C, strain ARK1, stronger effect = lower value 0.845 | locus YNL161W, strain CBK1, stronger effect = lower value 0.922 | locus YNL183C, strain NPR1, stronger effect = lower value 0.904 | locus YNL222W, strain SSU72, stronger effect = lower value 0.925 | locus YNL307C, strain MCK1 (second series), stronger effect = lower value 0.842 | locus YOL078W, strain AVO1, stronger effect = lower value 0.911 | locus YOL136C, strain PFK27, stronger effect = lower value 0.884 | locus YOR061W, strain CKA2, stronger effect = lower value 0.817 | locus YOR119C, strain RIO1, stronger effect = lower value 0.784 | locus YOR231W, strain MKK1, stronger effect = lower value 0.954 | locus YOR329C, strain SCD5, stronger effect = lower value 0.935 | locus YPL031C, strain PHO85, stronger effect = lower value 0.837 | locus YPL153C, strain RAD53, stronger effect = lower value 0.826 | locus YPL204W, strain HRR25, stronger effect = lower value 0.827 | locus YPL209C, strain IPL1, stronger effect = lower value 0.934 | locus YPL256C, strain CLN2, stronger effect = lower value 0.986 | locus YPR025C, strain CCL1, stronger effect = lower value 0.93 | locus YPR106W, strain ISR1, stronger effect = lower value 0.899 | locus YPR111W, strain DBF20, stronger effect = lower value 0.91 | strain NNK1, stronger effect = lower value 0.902 | strain TSCII, stronger effect = lower value 0.907
